Measurements as given in PubChem BioAssay (EPA / NIEHS).
Active and inactive are the calls of the source. Rule for the calls: active = hit-call score of the fitted dose curve at least 0.9, where 1 is the maximum; inactive = score below 0.9.

Legend:
[1] = read-out: Transforming growth factor beta 1 (TGFb1), TGFB1 (gene 7040); test: BSK_KF3CT_TGFb1: BioMAP Diversity Plus: KF3CT Assay for Transforming growth factor beta 1 (TGFb1) Biomarker Activity (AID 2283072); settings: primary human keratinocytes with fibroblasts; actives raise or lower the signal
In short: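 TGF-b1 ELISA on a 24 h dosed co-culture of human keratinocytes and foreskin fibroblasts; cytotoxicity tracked in parallel cultures by SRB staining.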

[2] = read-out: C-C motif chemokine 2 (Homo sapiens) (UniProt P13500); test: BSK_KF3CT_MCP1: BioMAP Diversity Plus: KF3CT Assay for Monocyte Chemoattractant Protein 1 (MCP1/CCL2) Biomarker Activity (AID 2283073); settings: primary human keratinocytes with fibroblasts; actives raise or lower the signal
In short: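 Human keratinocyte–foreskin fibroblast co-culture; MCP-1 measured by ELISA 24 h after dosing. Bidirectional fit vs DMSO; cytotoxicity tracked by SRB total protein in parallel cultures.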

[3] = read-out: Matrix Metallopeptidase 9 (MMP9), MMP9 (gene 4318); test: BSK_KF3CT_MMP9: BioMAP Diversity Plus: KF3CT Assay for Matrix Metallopeptidase 9 (MMP9) Biomarker Activity (AID 2283074); settings: primary human keratinocytes with fibroblasts; actives raise or lower the signal;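 for AC50: MMP9 protein level quantified by ELISA in the co-culture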
In short: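 ELISA read-out of MMP-9 at 24 h post-dosing in a co-culture of human skin keratinocytes and foreskin fibroblasts. Gain or loss of signal was fitted in both directions against DMSO.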

[4] = read-out: urokinase plasminogen activator (uPA), PLAU (gene 5328); test: BSK_KF3CT_uPA: BioMAP Diversity Plus: KF3CT Assay for urokinase plasminogen activator (uPA) Biomarker Activity (AID 2283075); settings: primary human keratinocytes with fibroblasts; actives raise or lower the signal
In short: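 Skin co-culture (keratinocytes + foreskin fibroblasts), human primary; 24 h post-dose; uPA by ELISA; gain/loss fit vs DMSO baseline.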

CD40, CD40 (gene 958) [5] = test: BSK_LPS_CD40: BioMAP Diversity Plus: LPS Assay for CD40 Biomarker Activity (AID 2283076); settings: primary human HUVEC with PBMC; actives raise or lower the signal
In short: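 HUVEC plus PBMC co-culture stimulated with LPS; CD40 quantified by ELISA 24 h after compound dosing. Fitting was bidirectional relative to DMSO. SRB staining of parallel cultures flagged overt cytotoxicity.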

[6] = read-out: E-selectin (Homo sapiens) (UniProt P16581); test: BSK_LPS_Eselectin: BioMAP Diversity Plus: LPS Assay for Eselectin Biomarker Activity (AID 2283077); settings: primary human HUVEC with PBMC; actives raise or lower the signal
In short: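 Human umbilical vein endothelial cells co-cultured with PBMC under LPS stimulation; cell-surface E-selectin measured by ELISA 24 h after dosing. Change in either direction versus DMSO, with SRB total-protein staining in parallel cultures for cytotoxicity.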

[7] = read-out: Interleukin-8 (IL8), CXCL8 (gene 3576); test: BSK_LPS_IL8: BioMAP Diversity Plus: LPS Assay for Interleukin-8 (IL8) Biomarker Activity (AID 2283078); settings: primary human HUVEC with PBMC; actives raise or lower the signal
In short: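 Human umbilical vein endothelial cells co-cultured with PBMC, LPS-stimulated, exposed to compound for 24 h. IL-8 quantified by ELISA; fitted in both directions against DMSO, with SRB total-protein staining of parallel cultures for cytotoxicity.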

[8] = BSK_LPS_SRB: Viability Assessment in the BioMAP Diversity Plus: LPS Assay (AID 2283079); settings: primary human HUVEC with PBMC;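 note: total protein by sulforhodamine B absorbance as a cytotoxicity measure; measured one day after compound addition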
In short: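 Co-culture of human umbilical vein endothelial cells and PBMC, read 24 h after dosing. Total protein by 0.1% SRB staining after 10% TCA fixation, absorbance at 560 nm; bidirectional fit against DMSO.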

[9] = read-out: Interleukin-1 alpha (IL1a), IL1A (gene 3552); test: BSK_LPS_IL1a: BioMAP Diversity Plus: LPS Assay for Interleukin-1 alpha (IL1a) Biomarker Activity (AID 2283080); settings: primary human HUVEC with PBMC; actives raise or lower the signal
In short: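 Human umbilical vein endothelial cells co-cultured with PBMC and stimulated with LPS; IL-1a measured by ELISA 24 h after dosing. Bidirectional fitting against DMSO; cytotoxicity checked by SRB staining in parallel cultures.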

[10] = read-out: Monocyte Chemoattractant Protein-1 (MCP1), CCL2 (gene 6347); test: BSK_LPS_MCP1: BioMAP Diversity Plus: LPS Assay for Monocyte Chemoattractant Protein-1 (MCP1) Biomarker Activity (AID 2283081); settings: primary human HUVEC with PBMC; actives raise or lower the signal
In short: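 Human umbilical vein endothelial cells co-cultured with PBMC, LPS-stimulated; secreted MCP-1 measured by ELISA 24 h after compound addition. Bidirectional curve fitting against DMSO baseline; SRB total-protein staining in parallel cultures for cytotoxicity.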

[11] = BSK_LPS_PGE2: BioMAP Diversity Plus: LPS Assay for Prostaglandin E2 (PGE2) Biomarker Activity (AID 2283082); settings: primary human HUVEC with PBMC; actives raise or lower the signal
In short: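 Primary human endothelial cells and blood mononuclear cells, co-cultured with LPS, receive test chemical; PGE2 ELISA follows at 24 h, with SRB-stained parallel cultures flagging cytotoxicity.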

[12] = read-out: Macrophage colony-stimulating factor (MCSF), CSF1 (gene 1435); test: BSK_LPS_MCSF: BioMAP Diversity Plus: LPS Assay for Macrophage colony-stimulating factor (MCSF) Biomarker Activity (AID 2283083); settings: primary human HUVEC with PBMC; actives raise or lower the signal
In short: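 HUVEC–PBMC co-culture, M-CSF measured by ELISA 24 h after chemical dosing. Fitted in both directions relative to DMSO as negative control; overt cytotoxicity assessed by SRB total-protein staining in parallel cultures.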

[13] = read-out: Tissue Factor, F3 (gene 2152); test: BSK_LPS_TissueFactor: BioMAP Diversity Plus: LPS Assay for Tissue Factor Biomarker Activity (AID 2283084); settings: primary human HUVEC with PBMC; actives raise or lower the signal
In short: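 Human umbilical vein endothelial cells co-cultured with PBMC were dosed with compound. Cell-surface CD142 was measured by ELISA 24 h later. Activity was fitted bidirectionally against DMSO, with SRB total-protein staining in parallel cultures for cytotoxicity.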

[14] = read-out: Vascular cell adhesion molecule 1 (VCAM1), VCAM1 (gene 7412); test: BSK_LPS_VCAM1: BioMAP Diversity Plus: LPS Assay for Vascular cell adhesion molecule 1 (VCAM1) Biomarker Activity (AID 2283086); settings: primary human HUVEC with PBMC; actives raise or lower the signal
In short: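 Measured by ELISA: VCAM-1 in LPS-activated HUVEC/PBMC co-cultures 24 h after treatment. Values reflect bidirectional fitting with DMSO as baseline.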

CD38, CD38 (gene 952) = test: BSK_SAg_CD38: BioMAP Diversity Plus: SAg Assay for CD38 Biomarker Activity (AID 2283087); settings: primary human HUVEC with PBMC; actives raise or lower the signal
In short: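 Measures CD38 on a human endothelial/PBMC co-culture driven by SEB and TSST-1, 24 h after compound exposure, using ELISA with fluorescence detection; DMSO defines baseline for bidirectional curve fitting.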

CD40, CD40 (gene 958) [15] = test: BSK_SAg_CD40: BioMAP Diversity Plus: SAg Assay for CD40 Biomarker Activity (AID 2283088); settings: primary human HUVEC with PBMC; actives raise or lower the signal
In short: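 HUVEC plus PBMC co-culture, superantigen-activated, with CD40 read by ELISA 24 h after dosing. Curves fitted in both directions against DMSO. Overt cytotoxicity checked by parallel SRB total-protein staining.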

CD69, CD69 (gene 969) = test: BSK_SAg_CD69: BioMAP Diversity Plus: SAg Assay for CD69 Biomarker Activity (AID 2283089); settings: primary human HUVEC with PBMC; actives raise or lower the signal
In short: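 Values derive from bidirectional fitting relative to DMSO vehicle. Cells: umbilical vein endothelium plus peripheral blood mononuclear cells, treated 24 h before fluorescent ELISA for CD69.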

[16] = read-out: Monocyte Chemoattractant Protein-1 (MCP1), CCL2 (gene 6347); test: BSK_SAg_MCP1: BioMAP Diversity Plus: SAg Assay for Monocyte Chemoattractant Protein-1 (MCP1) Biomarker Activity (AID 2283090); settings: primary human HUVEC with PBMC; actives raise or lower the signal
In short: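 Values derive from bidirectional fitting of ELISA-measured MCP1 against DMSO controls. Readings were taken 24 h after dosing human vascular endothelial cells co-cultured with peripheral blood mononuclear cells under superantigen stimulation.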

[17] = read-out: E-selectin (Homo sapiens) (UniProt P16581); test: BSK_SAg_Eselectin: BioMAP Diversity Plus: SAg Assay for Eselectin Biomarker Activity (AID 2283091); settings: primary human HUVEC with PBMC; actives raise or lower the signal
In short: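 Human umbilical vein endothelial cells co-cultured with peripheral blood mononuclear cells, SAg system. E-selectin is measured by ELISA 24 h after dosing and fitted bidirectionally against DMSO. Cytotoxicity is checked by SRB staining of parallel cultures.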

[18] = read-out: Tumor necrosis factor (Homo sapiens) (UniProt P01375); test: BSK_LPS_TNFa: BioMAP Diversity Plus: LPS Assay for Tumour Necrosis Factor alpha (TNFa) Biomarker Activity (AID 2283085); settings: primary human HUVEC with PBMC; actives raise or lower the signal
In short: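 ELISA-based TNFa endpoint in a human endothelial–PBMC co-culture sampled 24 h post-exposure. Curves were fitted in both directions using DMSO as baseline of activity.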

E-selectin (Homo sapiens), sequence (P16581 whole entry, looked up): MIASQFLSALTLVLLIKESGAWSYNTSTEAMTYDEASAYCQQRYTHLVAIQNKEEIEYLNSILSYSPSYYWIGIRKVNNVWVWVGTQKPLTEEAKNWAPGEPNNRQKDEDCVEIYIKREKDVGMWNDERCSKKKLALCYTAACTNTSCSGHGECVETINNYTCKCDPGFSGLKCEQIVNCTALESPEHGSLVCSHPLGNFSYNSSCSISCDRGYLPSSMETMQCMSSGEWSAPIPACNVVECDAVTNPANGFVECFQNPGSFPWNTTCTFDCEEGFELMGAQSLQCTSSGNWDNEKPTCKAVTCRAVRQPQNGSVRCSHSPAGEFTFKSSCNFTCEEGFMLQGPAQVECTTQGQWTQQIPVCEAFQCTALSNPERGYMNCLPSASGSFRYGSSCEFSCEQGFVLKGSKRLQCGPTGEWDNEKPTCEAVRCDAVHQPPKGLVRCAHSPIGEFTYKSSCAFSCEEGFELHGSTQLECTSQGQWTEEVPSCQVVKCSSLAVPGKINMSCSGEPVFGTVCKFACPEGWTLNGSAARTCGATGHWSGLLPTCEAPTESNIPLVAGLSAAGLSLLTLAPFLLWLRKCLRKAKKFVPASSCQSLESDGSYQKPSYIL
Tumor necrosis factor (Homo sapiens), sequence (P01375 whole entry, looked up): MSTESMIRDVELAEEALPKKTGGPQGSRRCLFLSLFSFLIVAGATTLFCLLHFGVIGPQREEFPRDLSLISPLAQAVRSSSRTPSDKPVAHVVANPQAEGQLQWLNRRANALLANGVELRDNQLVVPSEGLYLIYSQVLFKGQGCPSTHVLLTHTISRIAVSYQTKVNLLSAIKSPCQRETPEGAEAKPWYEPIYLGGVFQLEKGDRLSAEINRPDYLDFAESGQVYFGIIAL

Question: Which outcome [1] does the source give for `Nc1ccc(N)cc1` here?
Answer: inactive

Question: What about the outcome [2] of the same compound?
Answer: inactive

Question: And the outcome [3]?
Answer: inactive

Question: And the outcome [4]?
Answer: inactive

Question: And the outcome (CD40, CD40 (gene 958) [5])?
Answer: inactive

Question: What about the outcome [6] of the same compound?
Answer: inactive

Question: And the outcome [7]?
Answer: inactive

Question: And the outcome [8]?
Answer: inactive

Question: And the outcome [9]?
Answer: inactive

Question: What about the outcome [10] of the same compound?
Answer: inactive

Question: What about the outcome [11] of the same compound?
Answer: inactive

Question: What about the outcome [12] of the same compound?
Answer: inactive

Question: What about the AC50 [13] of the same compound?
Answer: 5.53 µM (active)

Question: What about the outcome [14] of the same compound?
Answer: inactive

Question: And the outcome (CD38, CD38 (gene 952))?
Answer: inactive

Question: And the outcome (CD40, CD40 (gene 958) [15])?
Answer: inactive

Question: What about the outcome (CD69, CD69 (gene 969)) of the same compound?
Answer: inactive

Question: What about the outcome [16] of the same compound?
Answer: inactive

Question: What about the outcome [17] of the same compound?
Answer: inactive

Question: Which AC50 [1] does the source give for `CCCCCCCCCCCCc1cccc(S(=O)(=O)O)c1` here?
Answer: 25.3 µM (active)

Question: What about the AC50 [2] of the same compound?
Answer: 28.7 µM (active)

Question: What about the AC50 [3] of the same compound?
Answer: 18 µM (active)

Question: What about the AC50 [4] of the same compound?
Answer: 29.6 µM (active)

Question: And the outcome (CD40, CD40 (gene 958) [5])?
Answer: inactive

Question: And the outcome [6]?
Answer: inactive

Question: And the outcome [7]?
Answer: inactive

Question: And the outcome [8]?
Answer: inactive

Question: And the outcome [9]?
Answer: inactive

Question: What about the outcome [10] of the same compound?
Answer: inactive

Question: What about the outcome [11] of the same compound?
Answer: inactive

Question: What about the outcome [12] of the same compound?
Answer: inactive

Question: And the outcome [13]?
Answer: inactive

Question: And the outcome [18]?
Answer: inactive

Question: What about the outcome [14] of the same compound?
Answer: inactive

Question: And the outcome (CD38, CD38 (gene 952))?
Answer: inactive

Question: And the outcome (CD40, CD40 (gene 958) [15])?
Answer: inactive

Question: And the outcome (CD69, CD69 (gene 969))?
Answer: inactive

Question: And the outcome [16]?
Answer: inactive

Question: And the outcome [17]?
Answer: inactive

Question: Which results are given for `CC(C)O.CC(C)O.OCCN(CCO)CCO.OCCN(CCO)CCO.[Ti]`?
Answer: outcome [1]: inactive; outcome [2]: inactive; outcome [3]: inactive; outcome [4]: inactive; outcome (CD40, CD40 (gene 958) [5]): inactive; outcome [6]: inactive; outcome [7]: inactive; outcome [8]: inactive; outcome [9]: inactive; outcome [10]: inactive; outcome [11]: inactive; outcome [12]: inactive; AC50 [13]: 1.38 µM (active); outcome [18]: inactive; outcome [14]: inactive; outcome (CD38, CD38 (gene 952)): inactive; outcome (CD40, CD40 (gene 958) [15]): inactive; outcome (CD69, CD69 (gene 969)): inactive; outcome [16]: inactive; outcome [17]: inactive
